The source of these data is PubChem BioAssay.

Active and inactive are the calls of the source.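 How the source made its calls, unless noted: active means compounds lowering colon cancer cell viability after pretreatment blocking the GSK3B kinase; inactive means the rest.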

Experiment [1] in a line: Wnt pathway potentiators raising nuclear beta-catenin – imaging, WNT3A-conditioned medium, mouse C2C12, NPC library, primary screen (AID 1117326; in the data active means nuclear beta-catenin stimulation mostly above about 4.2%, no sharp cut-off; inactive means mostly below about 10%; further: reference of the scale not given here). To be noted: stronger effect = higher value.
Experiment [2] in a line: stimulators of insulin release from INS-1E, primary screen, cell-based, 5 mM glucose, NPC library (AID 1117329;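 active means compound raises insulin release from rat beta cells at 5 mM glucose, no numeric limit stated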; further: reference of the scale not given here). The settings on record: rat INS-1E insulin secretion, at 10 µM, stronger effect = higher value.
Experiment [3] in a line: growth inhibition of GSK3B-pretreated HCT116 cells – cell-based, CellTiter-Glo, 0.2 to 20 µM (AID 1117336). The settings on record: HCT116 viability after GSK3B inhibitor, at 20 µM, stronger effect = higher value. For orientation: Cellular ATP, detected with luciferase, serves as a proxy for viable cell number.
The nature of experiment [4]: inhibition of endothelial tube formation, primary screen, imaging, VEGF stimulated, CD31 staining, tube area, NPC library (AID 1117340;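 active means compound that reduces growth-factor-driven endothelial tube area in a mixed cell culture, no cutoff stated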). To be noted: VEGF-stimulated ADSC/ECFC co-culture, at 10 µM, stronger effect = higher value.
The nature of experiment [5]: GLP1 release stimulators, primary, NCI-H716, NPC library (AID 1117341;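 active means compound raises GLP1 secretion from the human gut endocrine cells, with no numeric limit stated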; further: reference of the scale not given here). To be noted: NCI-H716 cells, at 10 µM, stronger effect = higher value.
The nature of experiment [6]: HCT116 colon cancer cell growth inhibition, primary screen, CellTiter-Glo luminescence, NPC library (AID 1117342;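 active means compounds that lower survival of HCT116 colon cancer cells in the luminescence readout, no numeric limit stated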). To be noted: at 20 µM (top of the series).
The nature of experiment [7]: reduced SW480 viability measured with CellTiter-Glo, NPC library, primary (AID 1117343;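 active means compounds that lower viability of the colon cancer cells in the luminescence readout, with no numeric limit stated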). The settings on record: CellTiter-Glo luminescence; at 20 µM (top of the series).
The nature of experiment [8]: NPC library primary testing for decreased DLD-1 cell viability via CellTiter-Glo (AID 1117346;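 active means compounds that lower survival of DLD-1 colon cancer cells in the luminescence readout, no cutoff given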). The settings on record: DLD-1 viability, CellTiter-Glo luminescence; at 20 µM (top of the series).

On to `C[N+]1(CCF)[C@@H]2CC[C@H]1CC(OC(=O)C(O)(c1ccccc1)c1ccccc1)C2` (stereo partly specified), for which the nuclear beta-catenin stimulation is -2.1% (inactive) in experiment [1] (at 10 µM) and 0.7% in experiment [1] (stimulation, at 2 µM). In addition, the insulin secretion stimulation in experiment [2] is -0.1% (inactive). Moreover, the viability decrease in experiment [3] was 4.8% (inactive). The tube area decrease in experiment [4] was 16.4% (inactive). In addition, the GLP1 secretion stimulation in experiment [5] is 4.4% (inactive). Moreover, in experiment [6], the inhibition of viability was 5.8% (inactive). In addition, the viability decrease (inhibition) in experiment [7] was -2% (active); in experiment [8] it was -1.5% (inactive).

Take `CCN(Cc1ccc(Cl)nc1)/C(=C/[N+](=O)[O-])NC`: the nuclear beta-catenin stimulation is -0.1% (inactive) in experiment [1] (at 10 µM) and 1.1% in experiment [1] (stimulation, at 2 µM). Further, in experiment [2], the insulin secretion stimulation was 3.5% (inactive). In experiment [3], the viability decrease was 3.9% (inactive). In addition, the tube area decrease in experiment [4] was -21.3% (inactive). Moreover, the GLP1 secretion stimulation in experiment [5] is -4.7% (inactive). The inhibition of viability in experiment [6] is -3.27% (inactive). The viability decrease (inhibition) in experiment [7] is 13.3% (inactive); in experiment [8], 4.5% (inactive).

`Oc1ccc2[nH]cc(CCCCN3CC=C(c4ccccc4)CC3)c2c1`: the nuclear beta-catenin stimulation in experiment [1] (at 10 µM) was 12.1% (inactive); in experiment [1] (stimulation, at 2 µM) it was 4%. In experiment [2], the insulin secretion stimulation was 1.8% (inactive). Besides, in experiment [3], the viability decrease is 81.3% (active). Further, in experiment [4], the tube area decrease is 76.6% (active). The GLP1 secretion stimulation in experiment [5] is 5.1% (inactive). In experiment [6], the inhibition of viability was 85% (active). In addition, the viability decrease (inhibition) in experiment [7] is 102% (active); in experiment [8], 81.4% (active).

As for `O=C(CCCCl)c1ccc(F)cc1`, the nuclear beta-catenin stimulation is -0.1% (inactive) in experiment [1] (at 10 µM) and -0.7% in experiment [1] (stimulation, at 2 µM). Besides, the insulin secretion stimulation in experiment [2] was -0.9% (inactive). Also, in experiment [3], the viability decrease was -6.5% (inactive). Further, the tube area decrease in experiment [4] was -3.6% (inactive). For the same compound, the GLP1 secretion stimulation in experiment [5] is 0.1% (inactive). The inhibition of viability in experiment [6] is 3.2% (inactive). Also, the viability decrease (inhibition) in experiment [7] was -14.9% (inactive); in experiment [8], 5.8% (inactive).

As to `CCC(=O)O[C@@H]1C=C2CCC3C(CCC4(C)C3CC[C@@H]4OC(=O)CC)C2CC1` (stereo partly specified), the nuclear beta-catenin stimulation in experiment [1] (at 10 µM) is -0.9% (inactive); in experiment [1] (stimulation, at 2 µM), 1.3%. In addition, in experiment [2], the insulin secretion stimulation is 4.8% (inactive). In addition, the viability decrease in experiment [3] was 7.6% (inactive). In addition, the tube area decrease in experiment [4] was -11.8% (inactive). Besides, the GLP1 secretion stimulation in experiment [5] is -4.4% (inactive). For the same compound, the inhibition of viability in experiment [6] was 21.4% (inactive). The results for the viability decrease (inhibition) in experiment [7] and in experiment [8] were 13.2% (inactive) and 9.9% (inactive), respectively.

As for `C1CN2CCC1CC2`, the nuclear beta-catenin stimulation in experiment [1] (at 10 µM) is 0.4% (inactive); in experiment [1] (stimulation, at 2 µM), 3.2%. Besides, the insulin secretion stimulation in experiment [2] is 1.5% (inactive). Also, in experiment [3], the viability decrease was -7.5% (inactive). In addition, the tube area decrease in experiment [4] was 9.8% (inactive). In experiment [5], the GLP1 secretion stimulation is 6.5% (inactive). Also, the inhibition of viability in experiment [6] is 4% (inactive). The viability decrease (inhibition) in experiment [7] is 4.8% (inactive); in experiment [8], 3.1% (inactive).

Consider `Cc1nnc2n1-c1sc(CCc3ccc(CC(C)C)cc3)cc1C(c1ccccc1Cl)=NC2C` (stereo unspecified), for which the nuclear beta-catenin stimulation is -1% (inactive) in experiment [1] (at 10 µM) and 3.8% in experiment [1] (stimulation, at 2 µM). Further, the insulin secretion stimulation in experiment [2] is 4.1% (inactive). The viability decrease in experiment [3] is 110% (active). In addition, in experiment [4], the tube area decrease was 48.1% (active). In addition, the GLP1 secretion stimulation in experiment [5] was 20.1% (active). Also, the inhibition of viability in experiment [6] is 113% (active). Moreover, the values for the viability decrease (inhibition) in experiment [7] and in experiment [8] were 134% (active) and 102% (active), respectively.

Consider `NCC(O)c1cccc(O)c1` (stereo unspecified), for which the nuclear beta-catenin stimulation in experiment [1] (at 10 µM) was -0.9% (inactive); in experiment [1] (stimulation, at 2 µM) it was 0.5%. In addition, the insulin secretion stimulation in experiment [2] was 0.5% (inactive). Also, the viability decrease in experiment [3] was -15% (inactive). Besides, in experiment [4], the tube area decrease is -16.5% (inactive). In addition, in experiment [5], the GLP1 secretion stimulation was 2.9% (inactive). In addition, the inhibition of viability in experiment [6] was 4.5% (inactive). For the same compound, the viability decrease (inhibition) was 4.3% (inactive) in experiment [7] and 5.4% (inactive) in experiment [8].

In the case of `C[C@]12CC[C@H]3[C@@H](CC[C@@]45O[C@H]4C(O)=C(C#N)C[C@]35C)[C@H]1CC[C@H]2O`, the nuclear beta-catenin stimulation in experiment [1] (at 10 µM) is 1.5% (inactive); in experiment [1] (stimulation, at 2 µM) it was 1.1%. In experiment [2], the insulin secretion stimulation was -0.7% (inactive). For the same compound, the viability decrease in experiment [3] was -177% (inactive). The tube area decrease in experiment [4] is 28.3% (inactive). In addition, in experiment [5], the GLP1 secretion stimulation is -1.5% (inactive). Also, the inhibition of viability in experiment [6] is 11.5% (inactive). The viability decrease (inhibition) was 5.1% (inactive) in experiment [7] and -16.6% (inactive) in experiment [8].
